In assay [1] the target is Thyrotropin-releasing hormone receptor (Homo sapiens) (UniProt P34981). The assay can be described thus: qHTS assay to identify small molecule agonists of the thyrotropin-releasing hormone receptor (TRHR) signaling pathway (AID 1346891; calls by dose curve;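 further: HEK293 cells expressing TRHR with calcium dye readout; series mostly up to about 58 µM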). In short, it runs like this:
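Kinetic fluorescence (3 min, 1 s intervals) reported intracellular calcium after compound transfer onto TRHR-Hek293 cells pre-loaded with dye for 2 h at 37 °C.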
For orientation: qHTS replaces the single test concentration by a dilution series.

Assay [2] can be described thus: Human pregnane X receptor (PXR) small molecule agonists, qHTS cell viability counter screen (AID 1346977). Further: nearly all actives have a fitted effect of over 50% in size. Put shortly: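 HepG2 cells stably carrying the PXR-Luc reporter are cultured with 5% charcoal-stripped FBS and treated with compounds for 24hr. CellTiter-Fluor is added at 23hr and fluorescence is read after 1hr.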
A short description of assay [3]: Caspase-3/7 induction in HepG2 cells by small molecules, qHTS assay (AID 1346978). Further: nearly all actives have a fitted effect of over 15% in size. Put shortly: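 Wild-type HepG2 cells, 2,000/well, settled 5 hr at 37 C and 5% CO2, then compound-treated for 17 hr; caspase-3/7 activity read by luminescent Caspase-Glo 3/7 after 30 min at room temperature.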
Assay [4] in a line: Caspase-3/7 induction in CHO-K1 cells by small molecules, qHTS cell viability counter screen (AID 1346979). Further: nearly all actives have a fitted effect of over 35% in size. Put shortly: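 Seeding: 1,500 CHO-K1 cells/well. Rest: 5hr, 37C. Treatment: compounds in DMSO, 16hr. Read: CellTiter-Fluor, 1hr, fluorescence.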
Assay [5] in a line: Caspase-3/7 induction in CHO-K1 cells by small molecules, qHTS assay (AID 1346980). Further: nearly all actives have a fitted effect of over 15% in size. Put shortly: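 Wild-type CHO-K1 cells exposed to compounds for 17hr at 37 C, 5% CO2. Caspase-3/7 activity then measured by Caspase-Glo 3/7 luminescence after 30min at room temperature.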
Assay [6] in a line: Caspase-3/7 induction in HepG2 cells by small molecules, qHTS cell viability counter screen (AID 1346981). Further: series mostly up to about 92 µM; nearly all actives have a fitted effect of over 30% in size. In short, it runs like this:
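Wild-type HepG2 cells (2,000/well) were allowed to settle for 5 hr at 37 C, 5% CO2, then dosed with compounds in DMSO by pin transfer. After 16 hr at 37 C, CellTiter-Fluor was added and fluorescence read 1 hr later.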

Assay [7] concerns the target Nuclear receptor subfamily 1 group I member 2 (Homo sapiens) (UniProt O75469). The assay can be described thus: Human pregnane X receptor (PXR) small molecule agonists, qHTS assay (AID 1346982). Further: nearly all actives have a fitted effect of over 35% in size. In short, it runs like this: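 PXR-Luc HepG2 cells (CYP3A4 promoter-driven luciferase) were seeded in medium with 5% charcoal-stripped FBS, left 5 hr at 37 C, then exposed to compounds in DMSO for 24 hr. Luminescence was read after ONE-Glo addition.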

In assay [8] the target is Nuclear receptor subfamily 1 group I member 2 (Rattus norvegicus) (UniProt Q9R1A7). Nature of the assay: Rat pregnane X receptor (rPXR) activation by small molecules, qHTS assay (AID 1346983). Further: nearly all actives have a fitted effect of over 20% in size. Conditions: rPXR luciferase reporter cells, One-Glo luminescence, 24 h; max activation: stronger effect = higher value. In short, it runs like this: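 Cell-based rPXR activation assay: rPXR cells, 2,000 per well, rested 5hr at 37 C, then exposed to compounds in DMSO for 24 hr at 37 C. Luciferase activity read by One-Glo luminescence after 30 min at room temperature.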
Chain of Nuclear receptor subfamily 1 group I member 2 (Rattus norvegicus) (Q9R1A7 whole entry, looked up): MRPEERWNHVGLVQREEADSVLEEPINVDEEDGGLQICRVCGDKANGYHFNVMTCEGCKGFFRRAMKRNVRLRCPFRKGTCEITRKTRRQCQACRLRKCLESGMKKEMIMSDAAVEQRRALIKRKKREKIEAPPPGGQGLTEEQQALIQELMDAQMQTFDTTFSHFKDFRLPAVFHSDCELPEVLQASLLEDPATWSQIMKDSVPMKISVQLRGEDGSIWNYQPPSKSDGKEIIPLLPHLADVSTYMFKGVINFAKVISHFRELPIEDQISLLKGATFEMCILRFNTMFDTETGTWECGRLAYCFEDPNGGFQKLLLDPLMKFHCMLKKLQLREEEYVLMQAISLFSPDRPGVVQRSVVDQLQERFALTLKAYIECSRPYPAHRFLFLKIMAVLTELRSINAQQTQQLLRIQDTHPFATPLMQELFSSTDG

For assay [9], the target named is Nuclear receptor subfamily 1 group I member 2 (Homo sapiens) (UniProt O75469). Nature of the assay: CYP3A4 induction through human pregnane X receptor (PXR) by small molecules, qHTS assay (AID 1346984). Further: nearly all actives have a fitted effect of over 40% in size. Put shortly: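 DPX-2 cells (HepG2 co-transfected with PXR and CYP3A4 promoter-luciferase) treated with compounds 24 h at 37C; luciferin-IPA CYP3A4 substrate 3uM final added for 3 h, then One-Glo; luminescence read. qHTS format.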
Chain of Nuclear receptor subfamily 1 group I member 2 (Homo sapiens) (O75469 whole entry, looked up): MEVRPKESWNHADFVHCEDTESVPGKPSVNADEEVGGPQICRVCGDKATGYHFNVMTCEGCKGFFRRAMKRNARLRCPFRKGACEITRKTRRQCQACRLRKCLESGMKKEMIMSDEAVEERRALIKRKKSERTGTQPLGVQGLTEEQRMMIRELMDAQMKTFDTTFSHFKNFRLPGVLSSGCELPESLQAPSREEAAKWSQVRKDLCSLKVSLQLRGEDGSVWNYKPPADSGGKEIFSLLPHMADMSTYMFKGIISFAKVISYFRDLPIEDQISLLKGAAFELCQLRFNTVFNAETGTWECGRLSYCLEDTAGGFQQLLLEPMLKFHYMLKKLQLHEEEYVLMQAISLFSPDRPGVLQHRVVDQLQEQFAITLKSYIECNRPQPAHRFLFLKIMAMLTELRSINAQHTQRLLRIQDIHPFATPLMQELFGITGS

Assay [10] shares this target. Nature of the assay: Human pregnane X receptor (PXR) activation by small molecules, qHTS assay (AID 1346985). Further: nearly all actives have a fitted effect of over 40% in size. Put shortly: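 DPX-2 cells (HepG2 co-transfected with a PXR response element and a CYP3A4-promoter luciferase construct) were seeded at 2,000 per well, rested 5 hr at 37C, then exposed to DMSO-dissolved compounds for 24 hr. Activation was read as luciferase luminescence.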

Assay [11] has as its target Cytochrome P450 2D6 (Homo sapiens) (UniProt P10635). Nature of the assay: Cytochrome P450 Family 2 Subfamily D Member 6 (CYP2D6) small molecule antagonists: luciferase reporter qHTS assay (AID 1671196). Further: nearly all actives have a fitted effect of over 50% in size. Further: potency means the concentration at half of the fitted maximal effect. On activity change, negative = inhibition: series mostly up to about 120 µM. Put shortly:
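CYP2D6 enzyme–substrate mix was held with compound for 10 min at room temperature, then NADPH regeneration solution was added and the reaction ran 1 h at room temperature. Luciferin product was detected by luminescence after 20 min with detection reagent.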
For orientation: Reporter assays use an easily measured gene product as a stand-in for the process of interest.

In assay [12] the target is Cytochrome P450 2C9 (Homo sapiens) (UniProt P11712). Nature of the assay: Cytochrome P450 Family 2 Subfamily C Member 9 (CYP2C9) small molecule antagonists: luciferase reporter qHTS assay (AID 1671198). Further: nearly all actives have a fitted effect of over 50% in size. Further: potency means the concentration at half of the fitted maximal effect. On activity change, negative = inhibition: series mostly up to about 120 µM. Put shortly:
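P450-Glo proluciferin substrate with CYP2C9 enzyme; 10 min RT preincubation, then NADPH regeneration 1 h at 37C; luciferin detection reagent 20 min RT, luminescence in relative luminescence units.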

Assay [13] concerns the target Cytochrome P450 1A2 (Homo sapiens) (UniProt P05177). The assay can be described thus: Cytochrome P450 Family 1 Subfamily A Member 2 (CYP1A2) small molecule antagonists: luciferase reporter qHTS assay (AID 1671199). Further: series mostly up to about 120 µM; nearly all actives have a fitted effect of over 50% in size. In short, it runs like this:
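Human CYP1A2 activity measured with a P450-Glo proluciferin substrate; compounds in DMSO preincubated 10 min at room temperature with enzyme-substrate mix, then NADPH regeneration system added for 1 h. Luciferin detection reagent, 20 min, luminescence read.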

In assay [14] the target is Voltage-gated inwardly rectifying potassium channel KCNH2 (Homo sapiens) (UniProt Q12809). The assay can be described thus: Human Ether-a-go-go-Related Gene (hERG) channel small molecule antagonists: fluorescence cell-based qHTS assay (AID 1671200). In short, it runs like this: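 First, 1000 cells per well are seeded and cultured overnight at 37 C. Next, FluxOR II dye is loaded for 1 h at room temperature, protected from light. After 10 more minutes, stimulus is added and fluorescence is read.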
Chain of Voltage-gated inwardly rectifying potassium channel KCNH2 (Homo sapiens) (Q12809 whole entry, looked up): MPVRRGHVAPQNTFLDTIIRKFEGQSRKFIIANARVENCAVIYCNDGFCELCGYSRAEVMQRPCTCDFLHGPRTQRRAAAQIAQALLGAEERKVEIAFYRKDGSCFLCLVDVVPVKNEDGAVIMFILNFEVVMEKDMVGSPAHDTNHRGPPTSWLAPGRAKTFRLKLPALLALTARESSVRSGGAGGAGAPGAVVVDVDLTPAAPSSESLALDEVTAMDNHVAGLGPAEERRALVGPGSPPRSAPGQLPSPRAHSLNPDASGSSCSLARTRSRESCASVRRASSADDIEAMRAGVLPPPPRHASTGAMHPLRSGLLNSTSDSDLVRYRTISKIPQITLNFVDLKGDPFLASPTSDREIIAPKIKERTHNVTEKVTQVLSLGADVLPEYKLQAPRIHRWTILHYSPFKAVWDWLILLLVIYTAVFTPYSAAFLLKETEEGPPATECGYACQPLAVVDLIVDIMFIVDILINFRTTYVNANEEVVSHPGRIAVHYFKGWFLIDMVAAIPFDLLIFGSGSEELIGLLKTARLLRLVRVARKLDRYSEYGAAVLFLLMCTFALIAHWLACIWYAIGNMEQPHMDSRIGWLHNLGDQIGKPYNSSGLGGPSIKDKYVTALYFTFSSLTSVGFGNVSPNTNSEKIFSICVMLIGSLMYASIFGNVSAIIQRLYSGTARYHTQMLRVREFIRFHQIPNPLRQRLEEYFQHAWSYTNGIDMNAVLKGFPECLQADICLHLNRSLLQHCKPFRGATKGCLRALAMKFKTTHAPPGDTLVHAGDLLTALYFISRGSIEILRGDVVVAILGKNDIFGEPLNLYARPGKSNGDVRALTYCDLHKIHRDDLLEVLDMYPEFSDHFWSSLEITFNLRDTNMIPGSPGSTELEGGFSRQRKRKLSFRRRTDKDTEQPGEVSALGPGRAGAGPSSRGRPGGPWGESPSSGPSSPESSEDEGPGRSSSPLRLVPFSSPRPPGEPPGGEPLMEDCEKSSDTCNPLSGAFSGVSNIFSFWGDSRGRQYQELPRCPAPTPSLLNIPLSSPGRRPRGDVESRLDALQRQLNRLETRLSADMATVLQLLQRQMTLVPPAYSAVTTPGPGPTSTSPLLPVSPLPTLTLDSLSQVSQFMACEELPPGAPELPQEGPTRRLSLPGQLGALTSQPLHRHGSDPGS
(In general: hERG is a cardiac potassium channel; its block is linked to QT prolongation.)

Assay [15] deals with Cytochrome P450 2C19 (Homo sapiens) (UniProt P33261). The assay can be described thus: Cytochrome P450 Family 2 Subfamily C Member 19 (CYP2C19) small molecule antagonists: luciferase reporter qHTS assay (AID 1671197). Further: nearly all actives have a fitted effect of over 65% in size. Further: potency means the concentration at half of the fitted maximal effect. On activity change, negative = inhibition: series mostly up to about 120 µM. Put shortly:
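Luminescent readout of CYP2C19 activity: luciferin product detected 20 min after adding detection reagent. Before that, compound and enzyme-substrate mix preincubated 10 min at room temperature; NADPH-regenerating system started a 1 h, 37C reaction. Ketoconazole as positive control.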

The target of assay [16] is Cytochrome P450 3A4 (Homo sapiens) (UniProt P08684). Nature of the assay: Cytochrome P450 Family 3 Subfamily A Member 4 (CYP3A4) small molecule antagonists: luciferase reporter qHTS assay (AID 1671201). Put shortly:
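Enzyme and proluciferin substrate are mixed with test chemicals for 10 min, then NADPH regeneration system drives turnover for 1 h at room temperature. A detection reagent halts the reaction; luminescence after 20 min gives relative activity.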

The values that follow come from PubChem BioAssay (Tox21).

SMILES strings stand for the structures. Unmarked numbers belong to inactive results. Results filed as inconclusive are left out. The source made the active and inactive calls. Unless noted, the call rests on the fitted dose curve; in most records, active means well fitted curve in the direction sought with a large enough effect in the repeat runs; inconclusive means weak or mixed curves; inactive means no such curve, though single readings can be large; an effect the other way counts as inactive or inconclusive.
On the % scale 0 is the no-effect control and ±100 the full control effect.

Chain of Cytochrome P450 2C19 (Homo sapiens) (P33261 whole entry, looked up): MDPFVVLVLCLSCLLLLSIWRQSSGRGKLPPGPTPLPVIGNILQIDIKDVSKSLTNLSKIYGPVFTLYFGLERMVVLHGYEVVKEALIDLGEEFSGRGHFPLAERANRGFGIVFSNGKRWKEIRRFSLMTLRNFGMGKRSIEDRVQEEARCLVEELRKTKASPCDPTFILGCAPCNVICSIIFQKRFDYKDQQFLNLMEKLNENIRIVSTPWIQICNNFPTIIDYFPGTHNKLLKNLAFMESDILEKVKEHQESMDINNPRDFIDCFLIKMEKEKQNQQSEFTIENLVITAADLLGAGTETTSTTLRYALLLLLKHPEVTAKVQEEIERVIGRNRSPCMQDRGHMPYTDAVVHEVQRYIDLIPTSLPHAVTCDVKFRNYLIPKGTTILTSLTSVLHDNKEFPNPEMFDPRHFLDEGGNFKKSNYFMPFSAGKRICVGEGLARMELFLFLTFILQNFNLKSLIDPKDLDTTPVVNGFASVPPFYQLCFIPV
Chain of Cytochrome P450 1A2 (Homo sapiens) (P05177 whole entry, looked up): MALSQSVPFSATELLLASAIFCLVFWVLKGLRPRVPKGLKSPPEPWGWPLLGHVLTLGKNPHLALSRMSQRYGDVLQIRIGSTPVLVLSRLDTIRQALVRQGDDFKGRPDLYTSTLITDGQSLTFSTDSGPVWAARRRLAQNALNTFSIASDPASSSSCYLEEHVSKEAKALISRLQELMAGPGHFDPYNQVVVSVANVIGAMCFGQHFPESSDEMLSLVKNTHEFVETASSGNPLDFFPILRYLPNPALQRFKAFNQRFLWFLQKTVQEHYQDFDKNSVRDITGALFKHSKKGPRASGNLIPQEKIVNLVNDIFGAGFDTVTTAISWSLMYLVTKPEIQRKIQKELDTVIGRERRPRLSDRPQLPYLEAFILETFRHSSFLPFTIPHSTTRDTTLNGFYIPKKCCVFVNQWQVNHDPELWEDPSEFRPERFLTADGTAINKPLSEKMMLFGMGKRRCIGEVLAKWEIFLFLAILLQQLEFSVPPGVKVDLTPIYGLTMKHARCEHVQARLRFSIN
Chain of Cytochrome P450 2D6 (Homo sapiens) (P10635 whole entry, looked up): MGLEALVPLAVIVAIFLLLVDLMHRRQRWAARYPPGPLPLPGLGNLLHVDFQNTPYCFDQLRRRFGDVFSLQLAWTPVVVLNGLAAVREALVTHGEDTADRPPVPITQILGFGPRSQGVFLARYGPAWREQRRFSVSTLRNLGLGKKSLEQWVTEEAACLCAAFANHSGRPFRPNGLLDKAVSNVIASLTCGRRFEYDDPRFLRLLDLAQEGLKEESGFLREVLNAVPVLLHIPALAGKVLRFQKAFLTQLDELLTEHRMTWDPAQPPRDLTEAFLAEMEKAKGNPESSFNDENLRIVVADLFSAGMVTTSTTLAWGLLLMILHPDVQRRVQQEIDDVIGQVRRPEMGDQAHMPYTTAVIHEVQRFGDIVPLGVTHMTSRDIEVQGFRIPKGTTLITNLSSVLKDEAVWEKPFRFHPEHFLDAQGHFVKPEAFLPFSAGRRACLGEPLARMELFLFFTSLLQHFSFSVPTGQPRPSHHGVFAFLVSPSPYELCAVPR
Chain of Cytochrome P450 2C9 (Homo sapiens) (P11712 whole entry, looked up): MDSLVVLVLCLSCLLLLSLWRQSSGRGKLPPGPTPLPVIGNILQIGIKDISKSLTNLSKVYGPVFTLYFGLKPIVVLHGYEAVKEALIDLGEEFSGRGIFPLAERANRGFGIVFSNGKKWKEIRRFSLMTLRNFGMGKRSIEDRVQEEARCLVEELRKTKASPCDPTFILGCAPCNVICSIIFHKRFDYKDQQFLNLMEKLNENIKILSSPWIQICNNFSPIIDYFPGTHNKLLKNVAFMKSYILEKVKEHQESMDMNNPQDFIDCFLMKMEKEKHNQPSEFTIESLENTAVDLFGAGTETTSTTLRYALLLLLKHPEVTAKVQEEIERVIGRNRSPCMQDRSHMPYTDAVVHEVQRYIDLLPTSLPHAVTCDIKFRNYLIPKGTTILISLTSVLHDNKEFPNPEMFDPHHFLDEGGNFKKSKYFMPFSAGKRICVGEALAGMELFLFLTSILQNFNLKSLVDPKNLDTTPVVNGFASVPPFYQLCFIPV
Chain of Thyrotropin-releasing hormone receptor (Homo sapiens) (P34981 whole entry, looked up): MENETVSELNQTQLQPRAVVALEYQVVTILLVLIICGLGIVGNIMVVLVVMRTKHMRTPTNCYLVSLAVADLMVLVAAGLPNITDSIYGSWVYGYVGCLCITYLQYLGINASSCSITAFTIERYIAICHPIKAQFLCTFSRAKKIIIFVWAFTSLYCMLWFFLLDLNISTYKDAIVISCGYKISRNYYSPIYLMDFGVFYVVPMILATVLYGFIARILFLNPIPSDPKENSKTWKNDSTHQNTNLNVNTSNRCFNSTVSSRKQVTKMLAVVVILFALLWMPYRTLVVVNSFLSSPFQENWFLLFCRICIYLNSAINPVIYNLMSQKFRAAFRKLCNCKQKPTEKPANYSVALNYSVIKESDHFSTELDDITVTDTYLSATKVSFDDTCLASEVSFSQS
Chain of Cytochrome P450 3A4 (Homo sapiens) (P08684 whole entry, looked up): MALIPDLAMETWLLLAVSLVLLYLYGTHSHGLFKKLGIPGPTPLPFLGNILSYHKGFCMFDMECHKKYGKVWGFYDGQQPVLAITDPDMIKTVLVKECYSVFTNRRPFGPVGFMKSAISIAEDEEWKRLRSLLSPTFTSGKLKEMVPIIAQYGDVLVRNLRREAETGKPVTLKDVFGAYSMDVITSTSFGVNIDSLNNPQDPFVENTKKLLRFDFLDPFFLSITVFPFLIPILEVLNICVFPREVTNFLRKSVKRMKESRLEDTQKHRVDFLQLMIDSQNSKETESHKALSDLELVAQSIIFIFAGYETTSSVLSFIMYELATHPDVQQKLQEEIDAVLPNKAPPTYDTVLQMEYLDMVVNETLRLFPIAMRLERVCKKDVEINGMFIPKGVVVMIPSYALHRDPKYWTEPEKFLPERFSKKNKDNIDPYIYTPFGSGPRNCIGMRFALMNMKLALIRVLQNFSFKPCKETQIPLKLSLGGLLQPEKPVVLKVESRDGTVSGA

With `NS(=O)(=O)c1cc2c(cc1Cl)NC(CSCc1ccccc1)=NS2(=O)=O`, the compound was classed as inactive in assay [1], in assay [3], in [5] and in [6]. Further, the Potency result in [2], in assay [4], in assay [7], in assay [9], in [10] and in assay [13] was “inactive” in each case. The Potency entry in [14] was “inactive”. Further, in assay [8], the max activation was -1.07%. For the same compound, the Potency was 34.7 µM (active) in assay [11] and 4.9 µM (active) in [12].
Turning to `OC[C@H]1O[C@@H]2O[C@H]3[C@H](O)[C@@H](O)[C@@H](O[C@H]4[C@H](O)[C@@H](O)[C@@H](O[C@H]5[C@H](O)[C@@H](O)[C@@H](O[C@H]6[C@H](O)[C@@H](O)[C@@H](O[C@H]7[C@H](O)[C@@H](O)[C@@H](O[C@H]8[C@H](O)[C@@H](O)[C@@H](O[C@H]9[C@H](O)[C@@H](O)[C@@H](O[C@H]1[C@H](O)[C@H]2O)O[C@@H]9CO)O[C@@H]8CO)O[C@@H]7CO)O[C@@H]6CO)O[C@@H]5CO)O[C@@H]4CO)O[C@@H]3CO`, the compound was called inactive in [1], in assay [3], in [5] and in assay [6]. For the same compound, the Potency entry in assay [2], in [4], in assay [7], in [11], in assay [15] and in assay [12] was “inactive” each time. Also, the Potency result in assay [13], in assay [14] and in assay [16] was “inactive” throughout.
Consider `CC1CCN(CCCC(=O)c2ccc(F)cc2)CC1`, for which the outcome in [1], in assay [3], in [5] and in [6] was inactive. Moreover, the Potency entry in assay [2], in assay [4], in assay [7], in [9], in [10] and in [12] was “inactive” throughout. In addition, the Potency result in assay [13] and in assay [16] was “inactive” each time. The Potency in [11] is 0.246 µM (active); in [15], 34.7 µM (active).
For `C=C(C)C(=O)NCCCN(C)C`, the compound was called inactive in assay [1], in [3], in assay [5] and in assay [6]. For the same compound, the Potency entry in assay [2], in assay [4], in [7], in assay [11], in [15] and in [12] was “inactive” each time. Besides, the Potency entry in assay [14] is “inactive”.
Regarding `CC(C)[N+](C)(C)CC(O)COc1cccc2ccccc12` (stereo not drawn), the call in [1], in [3], in assay [5] and in assay [6] was inactive. In addition, the Potency entry in assay [2], in [4], in [7], in assay [9], in assay [10] and in assay [15] was “inactive” throughout. Besides, the Potency result in [12], in assay [13] and in [14] was “inactive” in each case. For the same compound, the Potency in assay [11] was 4.36 µM (active).
On to `COCc1ccc(COC)cc1`, for which the outcome in assay [1], in [3], in [5] and in assay [6] was inactive. Further, the Potency result in assay [2], in assay [4], in [7], in assay [11], in assay [15] and in assay [12] was “inactive” each time. Further, the Potency entry in assay [13], in assay [14] and in assay [16] was “inactive” throughout.
For `NC1CCN(c2cccc(Cl)n2)CC1`, the compound was classed as inactive in assay [1], in assay [3], in [5] and in [6]. Besides, the Potency result in assay [2], in [4], in assay [7], in assay [15], in [12] and in [14] was “inactive” throughout. Moreover, in [16], the Potency entry was “inactive”. Moreover, in assay [11], the Potency is 1.23 µM (active).
In the case of `NC(=S)Nc1cccc2ccccc12`, the figures for the activation in [1] and in [7] were -0.377% [at 5.23 µM] and -0.9% [at 8.39 µM], respectively. Moreover, the activity change, negative = cytotoxicity in assay [2] was -0.344% [at 8.39 µM]; in assay [4], -1.57% [at 8.39 µM]; in [6], -1.33% [at 8.39 µM]. The caspase activation in [3] was 1% [at 8.39 µM]. The caspase-3/7 activation in assay [5] is 0.137% [at 8.39 µM]. Besides, the Potency in [11] is 2.01 µM (active). The activity change, negative = inhibition in assay [15] is -10% [at 10.5 µM]; in assay [12], -2.82% [at 10.5 µM]; in assay [13] it was -26.4% [at 10.5 µM]; in assay [14] it was 1.12% [at 6.97 µM]; in assay [16] it was 1.29% [at 10.5 µM].
In the case of `NC(=O)c1ncn([C@@H]2O[C@H](CO)[C@@H](O)[C@H]2O)c1N`, the compound was classed as inactive in assay [1], in assay [3], in [5] and in assay [6]. In addition, the Potency result in assay [2], in assay [4], in assay [7], in [9], in [10] and in assay [11] was “inactive” each time. Also, the Potency entry in assay [15], in [12], in [13] and in assay [16] was “inactive” in each case.
